# Inconclusive results are not listed. Calls of active or inactive are those of the source. Calls come from the whole dose curve.
# Assay: Cell Viability - HepG2 (AID 433);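 note: potency for ATP loss meaning cytotoxicity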
# Details: qHTS
# Method in brief: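 Cytotoxicity is scored as loss of intracellular ATP in HepG2 cells exposed to compounds for 40 h. Concentration-response curves, normalized to DMSO and 100 uM tamoxifen, give AC50 values.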
# Potency is the fitted concentration of half-maximal effect.
row,SMILES,Potency
1,CC(C#N)CCC#N (configuration not stated),> 92 µM (inactive)
2,Nc1cc(Cl)ccc1Cl,> 92 µM (inactive)
3,Nc1cccc(Cl)c1,> 92 µM (inactive)
4,ClCc1ccccc1,> 92 µM (inactive)
5,CCC/C=N/O,> 92 µM (inactive)
6,COc1c(C(C)(C)C)cc([N+](=O)[O-])c(C)c1[N+](=O)[O-],> 92 µM (inactive)
7,O=S(=O)(Cl)c1ccccc1,> 92 µM (inactive)
8,C=CCOCC1CO1 (configuration not stated),> 92 µM (inactive)
9,c1ccoc1,> 92 µM (inactive)
10,Clc1ccccc1,> 92 µM (inactive)
11,ClC(Cl)(Cl)C(Cl)(Cl)Cl,> 92 µM (inactive)
12,CCOC(=O)C1OC1(C)c1ccccc1 (configuration not stated),> 92 µM (inactive)
13,C/C=C/CC#N,> 92 µM (inactive)
14,ClC(Cl)C(Cl)Cl,> 92 µM (inactive)
15,C=CCCl,> 92 µM (inactive)
16,Oc1c(Cl)cccc1Cl,> 92 µM (inactive)
17,Brc1cccc(-c2ccccc2)c1,> 92 µM (inactive)
18,C=CCO,> 92 µM (inactive)
19,OCCCCO,> 92 µM (inactive)
20,Nn1cnnc1,> 92 µM (inactive)

row,SMILES,Potency
1,BrCCc1ccccc1,> 92 µM (inactive)
2,Cc1ccccc1[N+](=O)[O-],> 92 µM (inactive)
3,CCCCOC(=O)c1ccccc1N,> 92 µM (inactive)
4,Clc1cc(Cl)c(Cl)c(Cl)c1,> 92 µM (inactive)
5,Cc1ccc(N)c(C)c1,> 92 µM (inactive)
6,C1CC2OC2CC1C1CO1 (configuration not stated),> 92 µM (inactive)
7,CN(C)C(=O)Cl,> 92 µM (inactive)
8,CC(=O)NNc1ccccc1,> 92 µM (inactive)
9,Cc1ccc(N=C=O)cc1N=C=O,> 92 µM (inactive)
10,O=C(Cl)OCc1ccccc1,> 92 µM (inactive)
11,C=CC(=O)OC,> 92 µM (inactive)
12,CCN(CC)N=O,> 92 µM (inactive)
13,OCC(Cl)CCl (configuration not stated),> 92 µM (inactive)
14,CC(C)CON=O,> 92 µM (inactive)
15,CC[N+](=O)[O-],> 92 µM (inactive)
16,CC(C)(Cl)[N+](=O)[O-],> 92 µM (inactive)
17,C[N+](=O)[O-],> 92 µM (inactive)
18,CC(C)OC(=O)Cc1ccccc1,> 92 µM (inactive)
19,ClCC(Br)CBr (configuration not stated),> 92 µM (inactive)

# Assay: Cell Viability - MRC5 (AID 434);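 note: cells exposed to compound for 40 hours at 37 °C; potency reflects cytotoxicity seen as loss of intracellular ATP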
# Details: MRC5 lung fibroblast viability, qHTS
# Method in brief: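 AC50 values come from Hill-equation fits of intracellular ATP loss, measured by CellTiter-Glo luminescence. Normal lung fibroblasts (MRC5) had 40 hr compound treatment at 37 C, normalized between DMSO and 100 uM tamoxifen.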
row,SMILES,Potency
1,CC(C#N)CCC#N (configuration not stated),> 92 µM (inactive)
2,Nc1cc(Cl)ccc1Cl,> 92 µM (inactive)
3,Nc1cccc(Cl)c1,> 92 µM (inactive)
4,ClCc1ccccc1,> 92 µM (inactive)
5,CCC/C=N/O,> 92 µM (inactive)
6,COc1c(C(C)(C)C)cc([N+](=O)[O-])c(C)c1[N+](=O)[O-],> 92 µM (inactive)
7,O=S(=O)(Cl)c1ccccc1,> 92 µM (inactive)
8,C=CCOCC1CO1 (configuration not stated),> 92 µM (inactive)
9,c1ccoc1,> 92 µM (inactive)
10,Clc1ccccc1,> 92 µM (inactive)
11,ClC(Cl)(Cl)C(Cl)(Cl)Cl,> 92 µM (inactive)
12,CCOC(=O)C1OC1(C)c1ccccc1 (configuration not stated),> 92 µM (inactive)
13,C/C=C/CC#N,> 92 µM (inactive)
14,ClC(Cl)C(Cl)Cl,> 92 µM (inactive)
15,C=CCCl,> 92 µM (inactive)
16,Oc1c(Cl)cccc1Cl,> 92 µM (inactive)
17,Brc1cccc(-c2ccccc2)c1,> 92 µM (inactive)
18,C=CCO,> 92 µM (inactive)
19,OCCCCO,> 92 µM (inactive)
20,Nn1cnnc1,> 92 µM (inactive)

row,SMILES,Potency
1,BrCCc1ccccc1,> 92 µM (inactive)
2,Cc1ccccc1[N+](=O)[O-],> 92 µM (inactive)
3,CCCCOC(=O)c1ccccc1N,> 92 µM (inactive)
4,Clc1cc(Cl)c(Cl)c(Cl)c1,> 92 µM (inactive)
5,Cc1ccc(N)c(C)c1,> 92 µM (inactive)
6,C1CC2OC2CC1C1CO1 (configuration not stated),> 92 µM (inactive)
7,CN(C)C(=O)Cl,> 92 µM (inactive)
8,CC(=O)NNc1ccccc1,> 92 µM (inactive)
9,Cc1ccc(N=C=O)cc1N=C=O,> 92 µM (inactive)
10,O=C(Cl)OCc1ccccc1,> 92 µM (inactive)
11,C=CC(=O)OC,> 92 µM (inactive)
12,CCN(CC)N=O,> 92 µM (inactive)
13,OCC(Cl)CCl (configuration not stated),> 92 µM (inactive)
14,CC(C)CON=O,> 92 µM (inactive)
15,CC[N+](=O)[O-],> 92 µM (inactive)
16,CC(C)(Cl)[N+](=O)[O-],> 92 µM (inactive)
17,C[N+](=O)[O-],> 92 µM (inactive)
18,CC(C)OC(=O)Cc1ccccc1,> 92 µM (inactive)
19,ClCC(Br)CBr (configuration not stated),> 92 µM (inactive)

# Assay: Cell Viability - SK-N-SH (AID 435);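 note: compound exposure lasted 40 h at 37 °C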
# Details: SK-N-SH neuroblastoma cell viability qHTS
# Method in brief: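 Cells seeded at 1500 per well and incubated 5 hr at 37 °C. Compound added, then 40 hr at 37 °C. CellTiter-Glo added, 20 min at room temperature, luminescence read.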
row,SMILES,Potency
1,CC(C#N)CCC#N (configuration not stated),> 92 µM (inactive)
2,Nc1cc(Cl)ccc1Cl,> 92 µM (inactive)
3,Nc1cccc(Cl)c1,> 92 µM (inactive)
4,ClCc1ccccc1,> 92 µM (inactive)
5,CCC/C=N/O,> 92 µM (inactive)
6,COc1c(C(C)(C)C)cc([N+](=O)[O-])c(C)c1[N+](=O)[O-],> 92 µM (inactive)
7,O=S(=O)(Cl)c1ccccc1,> 92 µM (inactive)
8,C=CCOCC1CO1 (configuration not stated),> 92 µM (inactive)
9,c1ccoc1,> 92 µM (inactive)
10,Clc1ccccc1,> 92 µM (inactive)
11,ClC(Cl)(Cl)C(Cl)(Cl)Cl,> 92 µM (inactive)
12,CCOC(=O)C1OC1(C)c1ccccc1 (configuration not stated),> 92 µM (inactive)
13,C/C=C/CC#N,> 92 µM (inactive)
14,ClC(Cl)C(Cl)Cl,> 92 µM (inactive)
15,C=CCCl,> 92 µM (inactive)
16,Oc1c(Cl)cccc1Cl,> 92 µM (inactive)
17,Brc1cccc(-c2ccccc2)c1,> 92 µM (inactive)
18,C=CCO,> 92 µM (inactive)
19,OCCCCO,> 92 µM (inactive)
20,Nn1cnnc1,> 92 µM (inactive)

row,SMILES,Potency
1,BrCCc1ccccc1,> 92 µM (inactive)
2,Cc1ccccc1[N+](=O)[O-],> 92 µM (inactive)
3,CCCCOC(=O)c1ccccc1N,> 92 µM (inactive)
4,Clc1cc(Cl)c(Cl)c(Cl)c1,> 92 µM (inactive)
5,Cc1ccc(N)c(C)c1,> 92 µM (inactive)
6,C1CC2OC2CC1C1CO1 (configuration not stated),> 92 µM (inactive)
7,CN(C)C(=O)Cl,> 92 µM (inactive)
8,CC(=O)NNc1ccccc1,> 92 µM (inactive)
9,Cc1ccc(N=C=O)cc1N=C=O,> 92 µM (inactive)
10,O=C(Cl)OCc1ccccc1,> 92 µM (inactive)
11,C=CC(=O)OC,> 92 µM (inactive)
12,CCN(CC)N=O,> 92 µM (inactive)
13,OCC(Cl)CCl (configuration not stated),> 92 µM (inactive)
14,CC(C)CON=O,> 92 µM (inactive)
15,CC[N+](=O)[O-],> 92 µM (inactive)
16,CC(C)(Cl)[N+](=O)[O-],> 92 µM (inactive)
17,C[N+](=O)[O-],> 92 µM (inactive)
18,CC(C)OC(=O)Cc1ccccc1,> 92 µM (inactive)
19,ClCC(Br)CBr (configuration not stated),> 92 µM (inactive)
